# Data taken from ChEMBL document CHEMBL3988442, “University of Dundee, Small-Polar-MMV Screening Library” (2021).
# Among all 66,000 compounds or so, about 960 (1.5%) showed an effect of 50% or more. Only a selection was taken, and strong results are over-represented in it overall.
# Test system: Trypanosoma brucei
# Experiment: Trypanosoma brucei 72 hour study
# Assay type: functional, organism-based
# Design: scale not given: in the data most compounds retested in dose-response had high values
structure (smiles),measurement,setting,value
Cc1ccccc1C(=O)Nc1ccc(OC2CCN(C)CC2)cc1,Percent Effect,"30 µM, 30.03 µM",-8.393%
COc1ccccc1C(=O)Nc1ccc(OC2CCN(C)CC2)cc1,Percent Effect,"30 µM, 30.03 µM",-32.85%
Cl.O=C(NCC1CCCO1)c1cc(-c2ccncc2)c2cnccc2n1 (stereo not given),Percent Effect,"30.3 µM, […]",-19.01%
CC1=Nc2c(c(=O)[nH]n2C(C)C)C(c2ccc3ncccc3c2)S1 (stereo not given),Percent Effect,"30 µM, 30.03 µM",-30.02%
CC(Cn1cccn1)NCc1nc(-c2ccc3c(c2)OCO3)no1 (stereo not given),Percent Effect,"30.3 µM, […]",-4.603%
CC(Cn1cccn1)NCc1nc(-c2cccc(Cl)c2)no1 (stereo not given),Percent Effect,"30 µM, 30.03 µM",53.11%
CC(Cn1cccn1)NCc1nc(-c2cccnc2)no1 (stereo not given),Percent Effect,"30 µM, 30.03 µM",5.913%
Cc1cc(C)nc(N2CCCC(c3nccn3CCCN(C)C)C2)c1 (stereo not given),Percent Effect,"30 µM, 30.03 µM",-17.07%
CCn1ccnc1C1CCCN(C(=O)c2sc(C)nc2C)C1 (stereo not given),Percent Effect,"30 µM, 30.03 µM",-29.7%
Cc1nc(N)sc1C(=O)N1CCCC(c2nccn2CCCN(C)C)C1 (stereo not given),Percent Effect,"30 µM, 30.03 µM",50.48%
N#CCc1cccc(C(=O)N2CCN(CC(O)c3ccccc3)CC2)c1 (stereo not given),Percent Effect,"30.3 µM, […]",6.868%
same,Percent Effect,"10 mM, 10 mM as filed; unlikely as a test dose",-3.185%
Cc1ncccc1CNCC1CCN(CC(O)c2ccccc2)CC1 (stereo not given),Percent Effect,"30 µM, 30.03 µM",36.2%
Cc1ccc(CNCC2CCN(CC(O)c3ccccc3)CC2)o1 (stereo not given),Percent Effect,10 µM,51.2%
same,Percent Effect,"30.3 µM, […]",70.09%
Cc1noc(C)c1CNCC1CCN(CC(O)c2ccccc2)CC1 (stereo not given),Percent Effect,"30 µM, 30.03 µM",39.8%
OC(CN1CCC(CNCc2ccccn2)CC1)c1ccccc1 (stereo not given),Percent Effect,10 µM,-26.34%
same,Percent Effect,"30.3 µM, […]",32.19%
CCn1ccnc1CNCC1CCN(CC(O)c2ccccc2)CC1 (stereo not given),Percent Effect,"30 µM, 30.03 µM",95.36%
CCn1ccnc1CN1CCN(CC(O)c2ccccc2)CC1 (stereo not given),Percent Effect,"30 µM, 30.03 µM",-18.29%
CN(C)CCOC[C@H]1CC[C@H]2[C@H](CCN2C(=O)c2ccoc2)O1.O=C(O)C(F)(F)F,Percent Effect,"30 µM, 30.03 µM",21.89%
Cc1cnn(CC2CCCN2C(=O)c2cn(C)c3ccccc23)c1 (stereo not given),Percent Effect,10 µM,-33.63%
Cc1ccc(-c2cc(CNc3ncnc4c3CCNCC4)no2)cc1,Percent Effect,"30 µM, 30.03 µM",31.3%
CSc1ccc(CN(C)Cc2noc(C(C)(C)C)n2)cc1,Percent Effect,"30 µM, 30.03 µM",-12.59%
Cc1ccc2c(n1)N(CCn1cccn1)CCN(CC1CC1)C2.O=C(O)C(F)(F)F.O=C(O)C(F)(F)F,Percent Effect,"30.3 µM, […]",-30.39%
CS(=O)(=O)N1CCC(CNC(=O)C2CCCC2)CC1,Percent Effect,"30 µM, 30.03 µM",-35.01%
COCCN1CCCC2(CCN(c3cc(C)c(C#N)c(C)n3)C2)C1=O (stereo not given),Percent Effect,"30 µM, 30.03 µM",50.02%
Cc1cc(C)c(C#N)c(N2CCC3(CCCN(CCO)C3=O)C2)n1 (stereo not given),Percent Effect,"30 µM, 30.03 µM",-17.57%
Cc1cc(N2CCC3(CCCN(CCO)C3=O)C2)nc(C)c1C#N (stereo not given),Percent Effect,"30 µM, 30.03 µM",-51.69%
Cn1cccc1C(=O)N1CCC2(CCN(C(=O)c3cccnc3)C2)CC1.O=C(O)C(F)(F)F,Percent Effect,"30.3 µM, […]",-55.95%
CC1c2ncc(CNC(=O)C3CC3)n2CCN1Cc1ccncc1.O=C(O)C(F)(F)F.O=C(O)C(F)(F)F (stereo not given),Percent Effect,"30.3 µM, […]",-14.67%
C[C@@H]1C(=O)NC[C@H]2CN(CCc3ccccc3)C[C@H]21.O=C(O)C(F)(F)F,Percent Effect,"30.3 µM, […]",-1.404%
CCc1nc(CN(C(C)=O)C2CCN(CCc3ccccc3)C2)no1 (stereo not given),Percent Effect,10 µM,-54.25%
CCc1nc(CN(C(C)=O)C2CCN(CCc3ccccn3)C2)no1 (stereo not given),Percent Effect,10 µM,65.29%
CCc1nc(CN(C)C2CCN(CCc3ccccn3)C2)no1 (stereo not given),Percent Effect,"30 µM, 30.03 µM",3.156%
Cc1ccc(CN2C[C@@H]3[C@@H](C(=O)NCC4CC4)CCS(=O)(=O)[C@@H]3C2)cc1.O=C(O)C(F)(F)F,Percent Effect,"30.3 µM, […]",-76.84%
O=C1C[C@H]2CC[C@@H](CN1)N2C(=O)Cc1ccsc1,Percent Effect,"30.3 µM, […]",-6.652%
CN(C)C(=O)COCc1cncc2c1CCN(Cc1ccccn1)C2.O=C(O)C(F)(F)F.O=C(O)C(F)(F)F,Percent Effect,"30.3 µM, […]",-50.95%
O=C(NC1CC1)[C@@H]1CCO[C@@H]2CCN(CCc3ccccc3)C[C@@H]21.O=C(O)C(F)(F)F,Percent Effect,"30.3 µM, […]",-14.39%
CC(C)n1c2ccccc2c2c1cc(C(=O)N(C)C)n2C,Percent Effect,"30.3 µM, […]",-58.05%
CC(CNC(=O)c1ccc(C#N)cc1)N1CCc2ccccc21 (stereo not given),Percent Effect,"30.3 µM, […]",1.685%
COc1ccc(NC(=O)NCC(C)N2CCc3ccccc32)cc1 (stereo not given),Percent Effect,"30.3 µM, […]",-7.739%
CC(CNC(=O)Nc1ccc(C#N)cc1)N1CCc2ccccc21 (stereo not given),Percent Effect,"30.3 µM, […]",100.3%
CC(=O)Nc1c(C)noc1/C=C\c1ccc(S(=O)(=O)NC2CC2)cc1,Percent Effect,"30.3 µM, […]",-2.674%
CS(=O)(=O)N1CCCC1c1cccc(Nc2nccs2)n1 (stereo not given),Percent Effect,"30.3 µM, […]",92.1%
Cc1ccccc1CN1CCCC1c1cccc(Nc2nccs2)n1 (stereo not given),Percent Effect,"30.3 µM, […]",5.594%
COCC(=O)N1CCCCC1c1ccnc(Nc2ncc(C)s2)n1 (stereo not given),Percent Effect,"30.3 µM, […]",16.03%
c1ccc(CCN2CCCC2c2cccc(Nc3nccs3)n2)cc1 (stereo not given),Percent Effect,"30.3 µM, […]",29.28%
Cc1cnc(Nc2cccc(C3CCCN3C(=O)CO)n2)s1 (stereo not given),Percent Effect,"30.3 µM, […]",28.67%
COCC(=O)N1CCCC1c1cccc(Nc2ncc(C)s2)n1 (stereo not given),Percent Effect,"30.3 µM, […]",85.92%
